Experimental findings from PubChem BioAssay are described below.

SMILES strings stand for the structures. Activity calls are given as the source filed them. Unless noted, the rule behind the calls is not given here.

A short description of assay [1]: resazurin metabolic signal in HepG2 cells – cell-based, resazurin fluorescence, 24 h, PK04 Diversity Set, profiling panel (AID 1172). Note: test concentration not given here. To be noted: HepG2 viability, higher = more signal.
Assay [2] can be described thus: budding yeast growth changes without added modifier – OD600, strain BY4716, 24 h, basal condition, primary screen (AID 1173). The conditions noted are these: S. cerevisiae BY4716 growth, OD600, 24 h; higher = more signal, called active from +8 up or from −8 down.
Assay [3] can be described thus: viability profiling in MM1S myeloma cells – cell-based, resazurin fluorescence, basal, 24 h, PK04 Diversity Set, profiling panel (AID 1174).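 Note: MM1S multiple myeloma cell line; test concentration not given here.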 The conditions noted are these: higher = more signal, called active from +8 up or from −8 down. For orientation: The colour change of resazurin is a common sign of viable cells or microbes.
The target in assay [4] is Dihydroorotate dehydrogenase (quinone), mitochondrial (Plasmodium falciparum (isolate 3D7)) (UniProt Q08210). Nature of the assay: inhibition of P. falciparum DHODH – biochemical, C-terminal His tag, absorbance 600 nm, primary screen (AID 1175).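 Note: recombinant parasite enzyme with a five histidine tag at its C terminus; test concentration not given here.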 To be noted: PfDHODH enzyme, DCIP absorbance 600 nm; higher = more signal, called active from +8 up or from −8 down.
Sequence of Dihydroorotate dehydrogenase (quinone), mitochondrial (Plasmodium falciparum (isolate 3D7)) (Q08210 whole entry, looked up): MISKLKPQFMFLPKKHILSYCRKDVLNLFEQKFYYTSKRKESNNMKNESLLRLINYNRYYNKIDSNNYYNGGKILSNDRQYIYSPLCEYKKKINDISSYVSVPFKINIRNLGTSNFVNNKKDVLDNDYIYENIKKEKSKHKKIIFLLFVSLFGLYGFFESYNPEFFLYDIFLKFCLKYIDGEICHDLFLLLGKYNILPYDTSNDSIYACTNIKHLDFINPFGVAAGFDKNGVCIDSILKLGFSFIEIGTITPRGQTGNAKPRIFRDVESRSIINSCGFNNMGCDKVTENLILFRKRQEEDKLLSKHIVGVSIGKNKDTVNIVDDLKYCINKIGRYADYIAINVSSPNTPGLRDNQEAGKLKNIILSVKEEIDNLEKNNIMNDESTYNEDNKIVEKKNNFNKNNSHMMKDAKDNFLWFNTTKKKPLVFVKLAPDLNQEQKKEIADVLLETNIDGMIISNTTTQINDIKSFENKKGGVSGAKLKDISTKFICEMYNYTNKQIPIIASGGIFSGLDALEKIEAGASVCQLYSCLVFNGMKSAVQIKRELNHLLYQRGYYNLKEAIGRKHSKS
A short description of assay [5]: inhibition of PAO1 biofilm formation – strain PAO1, LB-PBS medium, absorbance 600 nm, primary screen (AID 1176). Note: test concentration not given here. To be noted: P. aeruginosa PAO1 growth/biofilm, A600, 12 h; higher = more signal.
Assay [6] in a line: growth modulation of vineyard yeast isolate – strain RM11-1a, OD600, basal, 24 h, primary screen (AID 1177).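 Note: cultures grown under basal conditions with no added stressor; test concentration not given here.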 The conditions noted are these: S. cerevisiae RM11-1a growth, OD600, 24 h; higher = more signal, called active from +8 up or from −8 down.
Assay [7] in a line: growth of efflux-deficient E. coli DRC39 – strain DRC39, OD650, 24 h, E. coli filamentation inducers, primary screen (AID 1178).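 Note: growth measured as culture turbidity by optical density at 650 nm; test concentration not given here.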 To be noted: E. coli DRC39 acrAB, higher = more signal, called active from +8 up or from −8 down.
Assay [8] in a line: growth of efflux-deficient E. coli DRC39 – strain DRC39, OD650, 48 h, E. coli filamentation inducers, primary screen (AID 1179).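 Note: screen aims at cell division blockers that make cells filament.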 To be noted: E. coli DRC39 delta-acrAB growth, higher = more signal, called active from +8 up or from −8 down.
Assay [9] in a line: viability profiling in RPMI8226 myeloma cells – cell-based, resazurin fluorescence, basal, 24 h, PK04 Diversity Set, profiling panel (AID 1180).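 Note: RPMI8826 multiple myeloma cell line at 5000 cells per well; test concentration not given here.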 The conditions noted are these: higher = more signal.
The target of assay [10] is E3 ubiquitin-protein ligase XIAP (Homo sapiens) (UniProt P98170). Description: small molecules binding XIAP protein – biophysical, small-molecule microarray, fluorescence 635 nm, primary screen (AID 1181).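 Note: score merges 667 nm emission and signal to noise over triplicate slides.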 The conditions noted are these: higher = more signal.
Sequence of E3 ubiquitin-protein ligase XIAP (Homo sapiens) (P98170 whole entry, looked up): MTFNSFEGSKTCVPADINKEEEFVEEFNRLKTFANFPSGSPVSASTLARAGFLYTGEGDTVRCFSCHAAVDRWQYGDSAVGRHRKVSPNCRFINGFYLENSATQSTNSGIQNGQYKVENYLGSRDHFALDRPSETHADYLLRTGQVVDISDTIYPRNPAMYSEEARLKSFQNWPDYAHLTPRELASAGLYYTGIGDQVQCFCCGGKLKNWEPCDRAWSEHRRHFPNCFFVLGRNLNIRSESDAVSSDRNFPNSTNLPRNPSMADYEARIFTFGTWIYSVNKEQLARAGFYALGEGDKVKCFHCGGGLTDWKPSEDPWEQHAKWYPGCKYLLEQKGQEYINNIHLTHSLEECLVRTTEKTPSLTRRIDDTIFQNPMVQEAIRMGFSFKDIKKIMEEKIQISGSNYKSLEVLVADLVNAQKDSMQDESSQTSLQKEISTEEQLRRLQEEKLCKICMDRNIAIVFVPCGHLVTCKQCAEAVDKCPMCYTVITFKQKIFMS

Consider `[N-]=[N+]=Nc1ccccc1[C@H]1OC(c2ccc(OCCCO)cc2)=N[C@@]1(CCS(=O)(=O)c1ccccc1)C(=O)NCCN1CCOCC1`, for which the z-score is 0.3 in [1]; -0.378 (inactive) in [2]; 0.131 (inactive) in assay [3]; 0.537 (inactive) in [5]; 0.0557 (inactive) in [6]; -0.259 (inactive) in assay [7]. The z-score in [8] is -0.264 (inactive); in [9], 0.291. In addition, the composite z-score is 0.467 (inactive) in assay [4] and 0.177 in assay [10].

Turning to `O=C1NC(=O)C2C1C=CC(C(O)CCc1ccccc1)N2Nc1ccc(Cl)cc1Cl` (stereo not given), the z-score was -1.24 in assay [1]; -3.34 (inactive) in assay [2]; -1.59 (inactive) in [3]; 0.667 (inactive) in [5]; -0.385 (inactive) in assay [6]; -0.172 (inactive) in assay [7]. Also, the figures for the z-score in assay [8] and in [9] were -0.611 (inactive) and -1.77, respectively. Further, the composite z-score is -0.596 (inactive) in assay [4] and 0.178 in [10].

For `CCOC(=O)C[C@H]1[C@H](OC(=O)c2ccccc2-c2ccccc2)[C@@H](NC(=O)c2ccc(-c3ccccc3)cc2)c2cc(OCCCO)ccc2N1C(=O)c1ccc2ccccc2n1`, the z-score was -0.0523 in assay [1]; 0.662 (inactive) in assay [2]; 0.128 (inactive) in assay [3]; 0.318 (inactive) in assay [5]; 0.752 (inactive) in [6]; -0.447 (inactive) in assay [7]. The z-score is -0.0565 (inactive) in assay [8] and 0.636 in assay [9]. Further, the composite z-score in assay [4] is -0.0558 (inactive); in assay [10], 0.0891.

On to `O=C1O[C@H](c2ccccc2)[C@H](c2ccccc2)N2[C@H]1[C@@H](C(=O)N1CCN(c3ncccn3)CC1)[C@]1(C(=O)Nc3ccc(C#CC4(O)CCCCCC4)cc31)[C@H]2c1ccc(OCCO)cc1`, for which the z-score is 0.204 in assay [1]; 1.82 (inactive) in assay [2]; -0.484 (inactive) in assay [3]; 3.52 (inactive) in [5]; 3.34 (inactive) in assay [6]; -0.427 (inactive) in [7]. Besides, the z-score is -0.0689 (inactive) in assay [8] and 0.478 in [9]. The composite z-score was -0.884 (inactive) in [4] and 0.258 in assay [10].

For `CCCC[C@@H]1C[C@H]1[C@@H](NC(=O)c1cccs1)c1ccc(C(F)(F)F)cc1`, the z-score was -0.117 in [1]; 1.95 (inactive) in assay [2]; -0.6 (inactive) in assay [3]; 0.771 (inactive) in assay [5]; 1.83 (inactive) in assay [6]; -0.82 (inactive) in assay [7]. The z-score in [8] was -0.734 (inactive); in [9], -0.601. For the same molecule, the composite z-score in assay [4] was 0.322 (inactive); in assay [10] it was 0.0408.

With `CC(C)OC(=O)C=C1C[C@@H](c2ccc(C(F)(F)F)cc2)O[C@@H](c2ccc(C(F)(F)F)cc2)O1`, the z-score was 0.54 in [1]; -5.34 (inactive) in [2]; 0.533 (inactive) in assay [3]; 0.257 (inactive) in [5]; -1.93 (inactive) in assay [6]; 0.2 (inactive) in [7]. Moreover, the results for the z-score in assay [8] and in assay [9] were 1.41 (inactive) and 0.0779, respectively. For the same molecule, the composite z-score in assay [4] is -1.4 (inactive); in assay [10], 0.371.

Regarding `[N-]=[N+]=Nc1ccccc1[C@@H]1OC(c2ccc(OCCCO)cc2)=N[C@]1(Cc1ccccc1)C(=O)NCC(O)CO` (stereo not given in full), the z-score in assay [1] is 0.0381; in [2] it was -2.75 (inactive); in [3], -0.53 (inactive); in assay [5] it was -0.291 (inactive); in assay [6], 1.06 (inactive); in assay [7], 2.24 (inactive). Further, the z-score is 0.783 (inactive) in [8] and -0.71 in [9]. Also, the composite z-score in [4] was 0.255 (inactive); in [10], 0.366.
